Screening data from PubChem.
The list is not random: actives were taken first. Their share in the collection is about 6.9%.
Beta cell apopt: inhibitors of cytokine-induced beta cell apoptosis, primary screen, luminescence; protection from apoptosis, % (no concentration beside the values); 300,000 tested, 0.8% active; INS-1E cytokine-induced death, ATP luminescence, 48 h; percent of positive-control rescue, neutral wells zero;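 active = Every replicate reaches about 75%, or at least half do and their mean reaches it too, limit read from the data; inconclusive = At least half of replicates reach the limit but their mean does not; inactive = Under half of replicates reach the limit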;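 note: 0% = cytokine-treated negative control wells and 100% = positive control rescue; higher means more ATP so stronger rescue from cytokine killing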
Mdm2 MdmX PPI: inhibitors of human Mdm2-MdmX association, primary screen, cell-based, luminescence, split luciferase, SaOS-2, uHTS; Protein Mdm4 (Homo sapiens) + E3 ubiquitin-protein ligase Mdm2 (Homo sapiens), …; SaOS-2 split-luciferase Mdm2/MdmX complementation; inhibition, % at 8 µM; 330,000 tested, 3% active;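 active = inhibition of at least 50% at 8 µM in the primary screen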
CSC inhib: cancer stem cell viability inhibitors, primary screen, luminescence | inhibition, % at 7.5 µM | 300,000 tested, 1.1% active | cancer stem cell-like cells viability | AID 2717, 2010; in the data active = inhibition above about 75%; inconclusive = no clear call, values can overlap the other calls; tested in HMLE shEcad cells
MPTP block: mitochondrial permeability transition pore inhibitors, primary screen, biochemical, isolated mouse mitochondria, absorbance; 360,000 tested, 1.4% active; inhibition, % at 10 µM; Ca2+ swelling absorbance, 30 min; AID 602449, 2012;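 active = inhibition of 50% or more, scaled per plate between neutral and stimulator controls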;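 note: 0% = DMSO wells given calcium and 100% = 1 mM EGTA wells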
SKKanGAS inh: S. pyogenes SKKanGAS growth inhibitors in kanamycin, primary screen, streptokinase expression inhibitor project, SKKanGAS strain, BacTiter-Glo luminescence. 300,000 tested, 1.3% active. 6 h. inhibition, % at 7.5 µM;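 active = mean replicate score, as percent of positive control median, at least 50; inconclusive = mean below 50 but one replicate at or above 50; inactive = mean and every replicate below 50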;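 note: strain carries kanamycin resistance gene driven by streptokinase promoter and grows in 40 µg/ml kanamycin; loss of luminescence reflects streptokinase promoter inhibition or plain growth inhibition; 0% = median of DMSO wells and 100% = positive control at its reference dose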
NR3A LBD binder: binders of NR3A ligand-binding domain, primary screen, biophysical, differential scanning fluorimetry, uHTS; Tm shift relative to glycine control, % at 25 µM; 340,000 tested, 2.5% active; Glutamate receptor ionotropic, NMDA 3A (GRIN3A) ligand-binding domain; NR3A LBD differential scanning fluorimetry, Tm shift; 0% = protein alone, 100% = glycine-bound protein;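 active = melting temperature shift of at least 10% of the positive control shift, at one fixed dose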
Mdm2 MdmX conf: Mdm2-MdmX complex disruptors, retested hits, confirmation, luminescence, single concentration; shares compounds with Mdm2 MdmX PPI; Mdm2-MdmX binding, luminescent assay; inhibition, % at 8 µM; 10,000 tested, 55% active; in the data active = inhibition above about 40%
Full FLuc ctr: full-length luciferase signal inhibition, confirmation, counter-screen for Mdm2/MdmX interaction inhibitor project, cell-based, single concentration, SaOS-2; shares compounds with Mdm2 MdmX PPI; SaOS-2 full-length luciferase counterscreen, luminescence; inhibition, % at 8 µM; 6,200 tested, 77% active; AID 504607, 2011;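 active = mean inhibition at 8 µM reaching about 37%, which flags the compound as non-specific, limit read from the data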;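 note: p53-null SaOS-2 cells with luciferase driven by a doxycycline-inducible promoter; compound on cells about two nights before reading with doxycycline added after day one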
Numbers without * were called inactive; ? = inconclusive; . = no result given.

SMILES	Beta cell apopt	Mdm2 MdmX PPI	CSC inhib	MPTP block	SKKanGAS inh	NR3A LBD binder	Mdm2 MdmX conf	Full FLuc ctr
COc1ccc(OCCSc2ccc(S(=O)(=O)N3CCCC3)cn2)cc1	0	-20	-7	1	.	3	.	.
COc1ccccc1CCNC(=O)CSc1nc(-c2ccco2)cc(C(F)(F)F)n1	.	76*	7	1	-4	-1	43*	83*
NC(=O)c1ccsc1NC(=O)CSc1nc2ccccc2c(=O)n1CCCO	-2	16	-5	0	7	0	.	.
Oc1cccc(C2c3[nH]c4ccccc4c3CCN2Cc2ccc3c(c2)CCO3)c1 (stereo not given)	0	58*	64	3	3	11*	43*	53*
Cc1cc(C(=O)COC(=O)Cc2n[nH]c(=O)c3ccccc23)c(C)n1-c1ccc2c(c1)OCO2	5	25	18	22	9	-13	.	.
CCN1CCN(CCCNC(=O)c2ccc3c(c2)NC(=O)/C(=C\c2cccc(C)c2)S3)CC1	62	97*	121*	0	-6	-6	61*	63*
O=C(Nc1cccc(C(F)(F)F)c1)C(SCCO)c1ccccc1 (stereo not given)	-6	13	-8	22	7	-7	.	.
C=CC[C@@H](CC(=O)N(CCO)Cc1ccccc1)C(=O)N[C@H](COC(=O)[C@@H](CC=C)Cc1ccc(F)cc1)Cc1ccccc1	6	70*	-5	2	.	1	14	.
CCCCNS(=O)(=O)c1ccc(NC(=O)Cc2ccccc2[N+](=O)[O-])cc1	0	-20	16	-1	-29	-12	.	.
CN1C(=O)/C(=C\c2ccccc2OCc2ccccc2)SC1=S	3	15	11	0	2	0	.	.
CC1CCN(Cc2c(C(=O)N/N=C/c3ccc(OC(C)C)cc3)nnn2-c2nonc2N)CC1	9	-9	10	4	-2	7	.	.
COc1ccc(OC)c(/C=C/C(=O)c2ccc3c(c2)OCCO3)c1	-15	76*	61	1	16	0	16	.
CS(=O)(=O)Nc1cccc(S(=O)(=O)N2CCN(C(=O)c3ccccc3)CC2)c1	-1	17	.	0	-3	-2	.	.
O=C(NC1CCCN(Cc2ccc(Cl)cc2)C1)c1cnc2ccccn2c1=O (stereo not given)	1	22	11	0	0	-1	.	.
Cc1c(C(=O)N2CCN(c3ccc(F)cc3)CC2)sc2ncnc(N3CCN(c4ccccn4)CC3)c12	11	53*	14	0	26	-1	29	61*
CCCCCN(C(=O)CCC(=O)OCC(=O)N1CCC(C)CC1)c1c(N)n(CCCC)c(=O)[nH]c1=O	.	0	-16	-1	-5	-1	.	.
O=C(CCl)N1CCCC1c1ccc2c(c1)OCCO2 (stereo not given)	-2	75*	-2	27	6	0	33	43*
COCCNC(=O)/C(C#N)=C/C=C/c1ccccc1[N+](=O)[O-]	-24	53*	21	0	21	0	54*	23
O=C(N/N=C/c1ccc2c(c1)OCO2)c1sc2cc(Cl)ccc2c1Cl	30	62*	70	0	-9	-1	37	50*
CCc1ccc2c(c1)NC(=O)C2(C)Cc1ccccc1 (stereo not given)	.	.	.	0	.	.	.	.
Cn1c(=O)c2c(nc(NCCc3ccccc3)n2Cc2ccc(F)cc2)n(C)c1=O	27	33	41	0	9	-3	.	.
COc1ccc2[nH]c(=O)c(CN(Cc3cccs3)S(=O)(=O)c3c(C)ccc4nsnc34)cc2c1	.	64*	47	6	-9	0	68*	73*
COc1cc(NC(=O)c2cc3ccccc3cc2OC)ccc1NC(=O)c1cccs1	19	58*	3	0	34	21*	57*	90*
COC(=O)c1cc(C(=O)N2CCN(c3cccc(C)c3C)CC2)cc([N+](=O)[O-])c1	2	55*	57	-1	12	-1	48*	54*
CC1=C(C(=O)OC2CCCCCCC2)C(c2cc3c(cc2Br)OCO3)CC(=O)N1 (stereo not given)	16	78*	118*	-2	43	-25	28	.
SMILES	Beta cell apopt	Mdm2 MdmX PPI	CSC inhib	MPTP block	SKKanGAS inh	NR3A LBD binder	Mdm2 MdmX conf	Full FLuc ctr
CC(C)(C)n1nc2c(c1NC(=O)c1cc(Cl)ccc1[N+](=O)[O-])CS(=O)(=O)C2	-9	-9	10	-2	2	0	.	.
C=CCNC(=O)c1ccc(-c2nc(-c3ccc(Cl)c(Cl)c3)cs2)cc1	-15	52*	-9	2	8	31*	25	.
COc1ccc(S(=O)(=O)N2CCC(C(=O)NCc3cccc(OC)c3)CC2)cc1	-1	4	-8	1	-5	1	.	.
CC(C)n1cc(/C=C2\NC(=O)N(c3cccc(Cl)c3)C2=O)c2ccccc21	-6	40	40	2	-2	-5	.	.
Cc1cccc(C(=O)Nc2sc(C)c(-c3ccccc3)c2C#N)c1	25	-225	2	1	48	-4	.	.
CCc1nnc(NC(=O)CSc2nnc(COc3ccccc3)n2-c2ccc(C)cc2)s1	-8	2	-1	3	3	-1	.	.
Cc1ccc(Cc2cnc(NC(=O)C3CCCO3)s2)cc1 (stereo not given)	-11	-63	-3	0	4	0	.	.
Cc1ccc(C)c(OCCC(=O)Nc2cccc(S(=O)(=O)NC3=NCCCCC3)c2)c1	-4	-20	-17	-1	.	1	.	.
CCOc1ccc(/C=N/NC(=S)Nc2c(C)cccc2C)cc1	4	52*	6	0	11	-3	15	.
COc1ccc(C(=O)C/C(=C\C(=O)c2ccc(C)cc2)c2ccccc2)cc1	?	86*	.	-1	0	0	84*	24
Cc1ccc2oc(C(=O)NCC(c3ccco3)N(C)C)c(C)c2c1 (stereo not given)	-5	-41	9	-1	-1	0	.	.
CCCn1c2ccccc2c2cnn(CC(=O)N3CCOCC3)c(=O)c21	0	15	-2	-1	14	-1	.	.
COc1cc([C@@H]2c3cc4c(cc3[C@@H](O)[C@H]3COC(=O)[C@H]23)OCO4)cc(OC)c1O[Si](C)(C)C(C)(C)C	1	71*	127*	3	40	11*	37	81*
CCCCCCCCCCCCCCCC[N+](C)(C)CC	117*	92*	101*	6	101*	-9	81*	9
